Sm TGR block: qHTS Assay for the Inhibitors of Schistosoma Mansoni Peroxiredoxins; Schistosoma mansoni thioredoxin glutathione reductase (TGR), Q962Y6; purified TGR, DTNB reduction, TNB absorbance 405 nm; Potency, µM (top dose mostly 114 µM), for the others: top-dose activity change, negative = inhibition, usual class: inhibitors; 360,000 tested, 3% active; AID 485364, 2010; also: nearly all actives have a fitted effect of over 60% in size
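First, TGR (20 nM dispensed) and NADPH were mixed with compound. Second, a 15 min room-temperature incubation followed. Third, further NADPH and then DTNB were added to start the reaction. Finally, TNB absorbance was monitored kinetically.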
FMDV antiviral: High Throughput Screening for Foot and Mouth Disease Virus Antivirals. FMDV antiviral cell-based qHTS. Potency, µM (titrated, usually from 57.9 µM), without a hit: at the highest dose activity change, negative = inhibition, actives largely listed as inhibitors. 410,000 tested, 1.2% active; calls by dose curve; tested in HEK293T cells; also: read-out not given here; nearly all actives have a fitted effect of over 45% in size
HCV inh: qHTS Assay for Inhibitors of Hepatitis C Virus (HCV). Huh7.5.1 HCVcc-Cre infection, luciferase reporter, 44 h. Potency, µM (titrated, usually from 41.8 µM), for inactives: at the top dose activity change, negative = inhibition, actives largely listed as inhibitors. 340,000 tested, 3.4% active
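Antiviral activity was scored by luciferase reporter output from cells infected with HCVcc-Cre (~0.5 moi) in presence of compound, 44 h infection period, cells seeded 1,000/well 4 h prior.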
Marburg entry inh: qHTS for inhibitors of binding or entry into cells for Marburg Virus; Marburg virus pseudotyped entry inhibition, cell reporter; Potency, µM (titrated, usually from 37.8 µM), inactives show top-dose activity change, negative = inhibition, most hits filed as inhibitors; 300,000 tested, 1.8% active; calls by dose curve; tested in HEK293 cells
LASV entry inh: qHTS for Inhibitors of binding or entry into cells for Lassa Virus | Potency, µM (highest dose often 37.9 µM), for inactives: at the highest dose activity change, negative = inhibition, most hits filed as inhibitors | 300,000 tested, 1.2% active | Lassa virus pseudotype entry inhibition, cell reporter; calls by dose curve; tested in HEK293 cells; also: nearly all actives have a fitted effect of over 50% in size
RE007 growth inh: qHTS Assay for Inhibitors of the HIV-1 protein Vpr | S. pombe RE007 Vpr strain, BacTiter-Glo ATP luminescence, 24 h | Potency, µM (top dose mostly 92.2 µM), inactives show top-dose activity change, negative = less growth, hits mostly inhibitors | 360,000 tested, 0.21% active | AID 651644, 2012; active = well fitted falling curve with a large enough effect; inconclusive = small, poorly fitted or top-dose-only effect; inactive = no such curve, though single readings can be large or run the other way; also: nearly all actives have a fitted effect of over 50% in size
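Fission yeast strain RE007, carrying one chromosomally integrated HIV-1 vpr copy, was seeded at OD 0.01 in PMG+AL medium with 23 nL pinned compound. After 24 h at 30 °C and 99% humidity, viability was read by BacTiter-Glo luminescence.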
An asterisk follows results filed as active; ? = inconclusive; / = no result shown; [ ] = another dose, or the depositor's remark. Most compounds without a hit are left out; they make up all but 7.2% or so of the library. Unless noted, calls follow the shape of the dose curve; as a rule, active = well fitted curve in the direction sought with a large enough effect; inconclusive = small, poorly fitted or top-dose-only effect, or another doubt; inactive = no such curve, though single readings can be large; an effect the other way counts as inactive or inconclusive. % is scaled to controls: 0 for no effect and ±100 for the full control effect; potency is read from the fitted curve at half-maximal effect.

SMILES | Sm TGR block | FMDV antiviral | HCV inh | Marburg entry inh | LASV entry inh | RE007 growth inh
CCOC(=O)Cc1csc(NC(=O)NC2(C(F)(F)F)Oc3ccccc3O2)n1 | 14µM* | -20% | ? | 3% | -11% | 0%
C=CC[C@@H]1C=C[C@H](ON=C(C)CCN2CCCc3nc(C)c(C)cc32)[C@H](CO)O1 | / | / | / | 23%[14.2 µM] | / | /
Clc1ccc(CCNCc2ccncc2)c(Cl)c1 | 28µM* | -24% | -16% | / | / | 7%
CCNc1ncnc2c1nnn2C | 3% | 4% | / | / | 1%[46.1 µM] | /
CC1Sc2ccc(C(=O)NCc3cccc(C(F)(F)F)c3)cc2NC1=O (configuration not stated) | -5% | 8% | 22µM* | / | / | -2%
COc1ccc(CNC(=O)Cn2cnc3c(SC)nc(N)nc32)cc1 | / | -1% | 8.9µM* | / | / | -4%
CCn1c(CNC(=O)c2ccco2)nnc1SCC(=O)c1ccc(F)cc1 | 5% | -5% | 7% | -2%[46.1 µM] | 29%[46.1 µM] | -4%
CC[C@@H](C)[C@H](NS(=O)(=O)c1cccc2ccccc12)C(=O)N[C@H](C=O)Cc1c[nH]c2ccccc12 | / | -16% | / | / | / | /
COc1ccccc1CNC(=O)c1cc(C)nc2ccccc12 | 7% | -10% | ? | 3%[46.1 µM] | -10% | -5%
CCCCOC(=O)Cn1c(=O)n(CC(=O)OCCCC)c2ccccc21 | -30% | -19% | 4% | 13% | 7% | -23%
CCn1c(SCC(=O)N/N=C/C=C/c2ccco2)nnc1-c1ccccc1 | 35µM* | -13% | 10% | 6% | -20% | -5%
CCOC(=O)CSc1nc2ccc(NC(=O)COc3ccc(F)cc3)cc2s1 | 3% | -13% | / | 8%[46.1 µM] | 23%[46.1 µM] | /
CCOC(=O)c1cnc2c(OC)cccc2c1N1CCN(c2ccc(OC)cc2)CC1 | 5% | -29% | ? | -25% | ? | 28%
NS(=O)(=O)c1ccc(-c2ccc(C=C3C(=O)NC(=S)NC3=O)o2)cc1 | 2.2µM* | / | / | / | / | /
CCOC(=O)Cc1csc(NC(=O)/C=C/c2ccccc2Cl)n1 | 5% | -36% | ? | ? | ? | 4%
O=C1NC2(CCCCC2)N(C(=O)c2ccccc2)C2=C1CCCC2 | 0% | -13% | 3.2µM* | / | / | -18%
COc1ccccc1-c1c(C(F)(F)F)oc2cc(OS(C)(=O)=O)ccc2c1=O | -2% | 32µM* | ? | ? | ? | 8%
Nc1c(C(=O)NCCc2ccccc2)c2nc3ccccc3nc2n1CCN1CCOCC1 | -14% | / | ? | ? | -28% | -3%
CCn1c(/C=C/N(C)c2ccccc2)[n+](CC)c2ccc(Cl)cc21 | -3% | / | 32µM* | ? | 8.2µM* | -9%
CCC(=O)N1CCc2cc(CNS(=O)(=O)c3ccc(Cl)s3)ccc21 | -2% | -2% | / | / | -14%[46.1 µM] | /
COc1ccc(C(C)=O)cc1COC(=O)Cc1n[nH]c(=O)c2ccccc12 | 18µM* | -3% | -15% | 12% | -14% | 1%
COc1cc(/C=N/NC(=O)c2ccc(Cl)cc2)ccc1OCC(=O)N1CC(C)OC(C)C1 (configuration not stated) | -7% | -23% | 17% | ? | -16% | 4%
CCOc1ccc(NC(=O)CSc2oc(-c3ccc(F)cc3)nc2S(=O)(=O)c2ccc(C)cc2)cc1 | 5% | -15% | / | -6%[46.1 µM] | -17%[46.1 µM] | /
COC(=O)[C@]12CCCCC=C1N(Cc1ccco1)C(=O)[C@H](CC(=O)N1CCN(C(=O)C3CC3)CC1)C2 | / | -18% | / | / | / | -1%
CCCNC(=O)c1c[nH]c2ccc(S(=O)(=O)N(C)c3ccc(OCC)cc3)cc2c1=O | -24% | ? | 22µM* | ? | ? | -4%
SMILES | Sm TGR block | FMDV antiviral | HCV inh | Marburg entry inh | LASV entry inh | RE007 growth inh
COC(=O)c1ccccc1NS(=O)(=O)c1cc2c(cc1C)N(C)CCO2 | 0% | 79% | / | / | 10µM* | /
Cc1ccc(NS(=O)(=O)c2ccc(C(=O)N3CCN(c4ncccn4)CC3)cc2)cc1 | -3% | ? | ? | ? | 7.9µM* | -2%
CN(C)CCCNCC(=O)Nc1ccc(Cl)cc1C(=O)c1ccccc1 | 2% | -8% | ? | 11µM* | -19%[46.1 µM] | 5%
CCOC(=O)c1c(CN2CCN(CCO)CC2)n(-c2ccccc2)c2cc(Br)c(O)cc12 | 2% | -12% | ? | ? | ? | 2%
COc1cccc(CNC(=S)Nc2ccc3c(c2)c(=O)n(C)n3Cc2ccccc2)c1 | / | -12% | / | / | / | 16%
CCCCNC(=O)CSc1nc2cc3c(cc2c(=O)n1CCCC(=O)NCc1ccc2c(c1)OCO2)OCO3 | -2% | -2% | / | / | 0%[46.1 µM] | /
Cc1ccc(-n2nc(C)c3nc(CCC(=O)Nc4ccc(F)cc4)c(=O)n(C)c32)cc1 | 1% | -7% | / | / | ? | /
COc1ccc(C(C)=O)cc1COC(=O)c1ccc2ccccc2n1 | 25µM* | 8% | -15% | 12%[46.1 µM] | 3% | -9%
Cn1c(SCC(N)=O)nc2c([nH]c3ccccc32)c1=O | 7% | 7% | / | / | 4%[46.1 µM] | /
O=C(CCCc1ccccc1)c1ccc2c(c1)OCCO2 | 7% | 7.9µM* | -19% | 0.46µM* | ? | -2%
CCOc1ccc(C2c3c(oc4ccccc4c3=O)C(=O)N2CCCN2CCOCC2)cc1OCC (configuration not stated) | 22µM* | 2% | -1% | / | / | 8%
COc1ccc(C2C(=O)N(C3CCCCCC3)CC(=O)N2Cc2ccccc2)cc1 (configuration not stated) | 11% | -29% | / | / | ? | /
CCN(CC)C(=O)c1nn(-c2ccccc2)c2c1C1CCC2(C)C1(C)C (configuration not stated) | 9% | -24% | 13µM* | ? | ? | 14%
Cc1nnc(-c2ccc(C)c(-c3ccc(C(=O)NCc4ccc(Cl)cc4)cc3)c2)o1 | / | / | / | / | 0.63µM* | /
CN1CSC2=C(C#N)C(c3cccc(OCc4ccccc4)c3)CC(=O)N2C1 (configuration not stated) | 0% | -16% | -27% | / | / | -5%
O=C(NCc1cccnc1)c1ccccc1NS(=O)(=O)c1ccc(F)cc1 | -1% | -16% | / | 7% | 8% | -3%

Source: PubChem BioAssay
